Source: ChEMBL document CHEMBL4513216, “Probing the Open Global Health Chemical Diversity Library for Multistage-Active Starting Points for Next-Generation Antimalarials” (ACS Infect Dis, 2020)
The campaign covered roughly 69,000 compounds. About 8,600 (12%) showed an effect of 50% or more. The list comes from a sample in which strong results are over-represented; it also holds similar structures and randomly drawn compounds.

Test system: Plasmodium berghei
Assay: Screen against P. berghei liver stage (PbLuc), transformed with Luciferase, at 10uM
Type: functional, HepG2
Details: tested at 10 uM

Row | Structure (SMILES) | INHIBITION [%]
1 | Cc1cn[nH]c1C1COCCN1C(=O)c1ccc2c(c1)CCCC2 (stereo not drawn) | -6.88
2 | Cc1c[nH]c(CN2CCCCC2CCn2ccnc2C)c(C)c1=O (stereo not drawn) | 53.9
3 | FC(F)Oc1ccccc1CN1CCCC(c2nccn2CC2CC2)C1 (stereo not drawn) | 74.5
4 | O=C(c1cocn1)N1C[C@@H]2CN(CC3CC3)CCO[C@@H]2C1 | 6.83
5 | CCc1ccc(C(=O)N2CCCCC2CNS(C)(=O)=O)o1 (stereo not drawn) | -23.5
6 | COC(=O)CCC(=O)N1CCc2nc(C(=O)N(C)C)sc2CC1 | 79.2
7 | O=C(COCC1CC1)Nc1ncn(CC(=O)N2CCCCCC2)n1 | -32.4
8 | O[C@@H]1CC(CNCc2cccc(Cl)c2)(COc2cccnc2)C[C@@H]1O (stereo partly drawn) | 37.4
9 | Cc1cc(CN2C[C@@H]3CCCO[C@@H]3[C@H](NS(C)(=O)=O)C2)no1 | -13
10 | Cc1ccc(C(=O)Nc2c(C(=O)N(C)C)nn(C)c2C)cc1C | 35
11 | CS(=O)(=O)NC1CCN(C(=O)c2cnc(-c3cccnc3)nc2)CC1 | -32.8
12 | O=C(c1ccncn1)N1CCC[C@]2(C[C@H](OCC3CC3)CO2)C1 | 50.9
13 | CCC(C(=O)NCc1ccn(-c2ccc(F)cc2)n1)N1CCCC1=O (stereo not drawn) | 2.82
14 | Fc1ccc2[nH]c([C@H]3CCN(C4CCOCC4)C3)nc2c1 | 31.2
15 | N#Cc1ccsc1C(=O)N1CCCN(Cc2cscn2)CC1 | -14
16 | CNC(=O)[C@@H]1CCO[C@@H]2CCN(CCc3ccccc3)C[C@H]21 | 8.52
17 | Cc1cc(N2CCCC2)c(C#N)c(C)n1 | 4.62

Row | Structure (SMILES) | INHIBITION [%]
18 | O=C(Nc1ccccc1)C1CN(CC2CC2)CC12CCOCC2 (stereo not drawn) | 4.2
19 | Cc1ccc2nc(CN(C)Cc3[nH]nc4c3CCC4)[nH]c2c1C | -59.5
20 | CN1CCCC(c2nccnc2-c2cccc(Cl)c2)C1 (stereo not drawn) | 11.575
21 | Cn1ncc2c1C(COCC1CC1)CN(c1ncc(F)cn1)C2 (stereo not drawn) | 7.67
22 | Cn1cc(CN2CC[C@H](O)[C@@H]2Cc2ccccc2)cn1 | 17.1
23 | Cc1cc(C(=O)NCCN2CCN(S(C)(=O)=O)CC2)no1 | 10.3
24 | Cc1n[nH]c(-c2ccc(NC(=O)C(C)N3CCN(C)CC3)cc2)n1 (stereo not drawn) | -27.4
25 | Cc1cc(C(F)(F)F)c2c(=O)n(Cc3cc(C)on3)n(C)c2n1 | 42.1
26 | CCCc1cc(CNC2CCN(c3nc4ccccc4s3)CC2)on1 | 67.8
27 | O=C(NCCC(=O)N1CCCc2ccccc21)c1c(F)cccc1F | -57.4
28 | O=C(c1ccnnc1)N1CCn2cc(CN3CCCCC3)nc2C1 | 41.6
29 | CNC(=O)CN1CC[C@H]2CN(C(=O)c3cccn3C)C[C@H]2C1 | 9.51
30 | Cc1cccc(N2CC(c3nnc(N)s3)CC2=O)c1 (stereo not drawn) | 35
31 | OC1(Cn2ccc3ncccc32)CCN(Cc2cccs2)CC1 | 64.1
32 | COc1nccnc1N1CCCC2(C1)C(=O)N(C)c1ccccc12 (stereo not drawn) | -60.7
33 | CN1CCN([C@H]2CCN(C(=O)c3nn(C)cc3Cl)C[C@H]2CCCO)CC1 | 8.7
